Consider 17 compounds from PubChem BioAssay (NCATS).

Assay [1] in a line: Viability qHTS for spleen associated tyrosine kinase inhibitor (SYKi) naive MV4-11 cells (AID 1963823). Note: nearly all actives have a fitted effect of over 40% in size. Particulars: MV4-11 AML viability, CellTiter-Glo luminescence, 72 h; series mostly up to 45 µM. A digest of the protocol: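 SYKi-naive MV4-11 AML cells, 500 per well, were exposed to library compounds for 72 hr at 37 C, 5% CO2. Viability was then read by CellTiter-Glo luminescence after 10 min at room temperature.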
For orientation: qHTS replaces the single test concentration by a dilution series.

Assay [2] is described as follows: Cellular viability qHTS for adrenocortical cancer (ACC) cell line SW-13 (AID 1963989).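 For activity (max response): cells grown in serum-free medium with ITS supplement; % is set by controls: 0 for no effect and ±100 for the full control effect.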 Note: nearly all actives have a fitted effect of over 65% in size. The conditions noted are these: SW-13 ACC cells viability, CellTiter-Glo, 48 h; activity (max response): active compounds read low. A digest of the protocol: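 Viability was read as CellTiter-Glo luminescence after 48 h compound treatment (up to 46 uM final) of SW-13 cells grown serum-free; titration curves were fit with a four-parameter logistic model to give IC50 and efficacy.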

The nature of assay [3]: Quantitative highthroughput screen to assess conditional lethalithy of NOMO1 cells grown in RPMI1640 with dialyzed fetal bovine serum (RPMI+ds) (AID 1963877).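 For Viability: 100% = DMSO control wells and 0% = empty wells.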 Note: nearly all actives have a fitted effect of over 30% in size. Particulars: NOMO1 in RPMI+dialyzed FBS viability, ATP luminescence, 48 h; series mostly up to 45.8 µM. The procedure, abridged: (§1)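 Each medium arm—HPLM with 10% dialyzed FBS, or RPMI1640 with 5 mM glucose and 10% untreated or dialyzed FBS—was screened against an 11-point, 3-fold compound titration for 48 h at 37 °C, with CellTiter-Glo luminescence as endpoint.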

Assay [4] is described as follows: Quantitative highthroughput screen to assess conditional lethalithy of NOMO1 cells grown in Human Plasma-Like Medium with dialyzed fetal bovine serum (HPLM+ds) (AID 1963878). Note: nearly all actives have a fitted effect of over 35% in size. Particulars: NOMO1 AML cells in HPLM+ds, CellTiter-Glo viability, 48 h; series mostly up to 45.8 µM. A digest of the protocol:
as §1
In general terms: ATP-based viability assays read luminescence as a measure of living cells.

A short description of assay [5]: Quantitative highthroughput screen to assess conditional lethalithy of SEM cells grown in Human Plasma-Like Medium with dialyzed fetal bovine serum (HPLM+ds) (AID 1963882). Note: nearly all actives have a fitted effect of over 35% in size. The conditions noted are these: SEM B-ALL cells in HPLM+ds, CellTiter-Glo viability, 48 h; series mostly up to 45.8 µM. A digest of the protocol: as §1
Assay [6] can be described thus: Quantitative highthroughput screen to assess conditional lethalithy of SEM cells grown in RPMI1640 with dialyzed fetal bovine serum (RPMI+ds) (AID 1963884).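 For Viability: 100% = DMSO control wells and 0% = empty wells without cells.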 Note: nearly all actives have a fitted effect of over 35% in size. The conditions noted are these: SEM B-ALL cells, RPMI+dialyzed FBS, CellTiter-Glo viability, 48 h; series mostly up to 45.8 µM. A digest of the protocol: as §1
Assay [7] can be described thus: Cellular viability qHTS for adrenocortical cancer (ACC) cell line NCI-H295R (AID 1963990). Note: nearly all actives have a fitted effect of over 60% in size. Particulars: CellTiter-Glo ATP luminescence, 48 h; series mostly up to 46.1 µM. A digest of the protocol: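 CellTiter-Glo ATP luminescence, read 48 h after compound addition, measured viability of NCI-H295R adrenocortical cells grown serum-free with ITS. Final concentrations spanned up to 46 uM. Data normalized to DMSO and doxorubicin, fitted for IC50 and maximal response.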

Assay [8] is described as follows: Quantitative highthroughput screen to assess conditional lethalithy of SEM cells grown in RPMI1640 with unreated serum (RPMI+s) (AID 1963883).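 For Viability: 100% = DMSO wells and 0% = empty wells without cells.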 Note: nearly all actives have a fitted effect of over 35% in size. Particulars: SEM B-ALL cells, CellTiter-Glo viability, 48 h; series mostly up to 45.8 µM. The procedure, abridged:
as §1

A short description of assay [9]: Quantitative highthroughput screen to assess conditional lethalithy of P12 Ichikawa cells grown in Human Plasma-Like Medium with dialyzed fetal bovine serum (HPLM+ds) (AID 1963879). Note: nearly all actives have a fitted effect of over 35% in size. Particulars: ATP luminescence, 48 h; Potency: viability; series mostly up to 45.8 µM. A digest of the protocol:
as §1

The nature of assay [10]: Quantitative highthroughput screen to assess conditional lethalithy of P12 Ichikawa cells grown in RPMI1640 with dialyzed fetal bovine serum (RPMI+ds) (AID 1963880).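 For Viability: 100% = DMSO wells and 0% = empty wells on each plate.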 Note: nearly all actives have a fitted effect of over 35% in size. The conditions noted are these: ATP luminescence, 48 h; Potency: P12-Ichikawa viability; series mostly up to 45.8 µM. The procedure, abridged: as §1
Assay [11] in a line: Quantitative highthroughput screen to assess conditional lethalithy of P12 Ichikawa cells grown in RPMI1640 with untreated serum (RPMI+s) (AID 1963881).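 For Viability: 100% = DMSO wells and 0% = empty wells without cells.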 Note: nearly all actives have a fitted effect of over 35% in size. Particulars: ATP luminescence, 48 h; Potency: viability; series mostly up to 45.8 µM. A digest of the protocol: as §1

Values joined by “and” are separate entries in the source; they are usually repeats but may differ in a detail not shown here. Equal entries are not always repeated. Inconclusive results are not listed. A number with no mark means an inactive call. Active and inactive are the calls of the source. Calls come from the whole dose curve; as a rule, active = well fitted curve in the direction sought with a large enough effect; inconclusive = small, poorly fitted or top-dose-only effect, or another doubt; inactive = no such curve, though single readings can be large; an effect the other way counts as inactive or inconclusive.
Potency is the fitted concentration of half-maximal effect.

For `COc1cc([C@@H]2c3cc4c(cc3[C@@H](O[C@@H]3O[C@@H]5CO[C@@H](c6cccs6)O[C@H]5[C@H](O)[C@H]3O)[C@H]3COC(=O)[C@H]23)OCO4)cc(OC)c1O`, the results for the Potency in assay [1] and in assay [2] were 74.2 nM (active) and 2.51 µM (active), respectively.
On to `COc1c(C)cnc(Cn2cnc3c(Cl)nc(N)nc32)c1C`, for which the Potency in assay [1] was 132 nM (active); in [3] it was 0.662 µM (active); in assay [4] it was 0.662 µM (active); in assay [5], 0.372 µM (active); in assay [6] it was 0.296 µM (active); in assay [2] it was 2 µM (active). Also, the Potency in [7] is 1.78 µM (active).
As for `Cc1cc2nc3c(=O)[nH]c(=O)nc-3n(C[C@H](O)[C@H](O)[C@H](O)CO)c2cc1C`, the Potency entry in assay [1] is “inactive”. The activity (max response) in assay [2] is 8.72%.
Turning to `Cc1ccc(Nc2nccc(N(C)c3ccc4c(C)n(C)nc4c3)n2)cc1S(N)(=O)=O`, the Potency in [1] was 742 nM (active); in assay [5], 16.6 µM (active); in assay [8] it was 14.8 µM (active); in assay [6], 14.8 µM (active). Further, the activity (max response) in assay [2] is -20.1%. In addition, in [7], the Potency result was “inactive”.
Take `COc1ccc2c(c1)c(CC(=O)OCC(=O)O)c(C)n2C(=O)c1ccc(Cl)cc1`: the Potency result in [1], in [3], in assay [9], in assay [10], in assay [5] and in assay [8] was “inactive” throughout. Moreover, the Potency entry in assay [6] and in assay [7] was “inactive” in each case. Moreover, the activity (max response) in assay [2] is -2.34%.
Consider `CC1(C)CCC(C)(C)c2cc(NC(=O)c3ccc(C(=O)O)cc3)ccc21`, for which the Potency result in assay [1], in assay [3], in assay [9], in assay [11], in [5] and in [8] was “inactive” each time. Also, the Potency entry in [6] and in assay [7] was “inactive” in each case. Besides, in assay [2], the activity (max response) was -9.24%.
Regarding `NC(=O)c1ccc2[nH]ccc2c1`, the Potency result in assay [1] and in [7] was “inactive” throughout. Besides, in [6], the Potency was 18.7 µM (active). Further, the activity (max response) in assay [2] was -8.13%.
For the compound `COc1cc2ncnc(-n3nc(-c4ccccn4)nc3N)c2cc1OC`, the Potency in assay [1] is 796 nM (active) and 1.48 µM (active); in assay [3], 23.5 µM (active); in assay [4], 20.9 µM (active); in assay [11] it was 26.4 µM (active); in assay [5], 5.26 µM (active); in assay [8], 1.32 µM (active). The Potency in [6] is 2.35 µM (active). Moreover, in assay [2], the activity (max response) is 10.9%. Besides, the Potency entry in [7] was “inactive”.
In the case of `C=C(c1ccc(C(=O)O)cc1)c1cc2c(cc1C)C(C)(C)CCC2(C)C`, the results for the Potency in assay [1], in [3] and in [4] were 468 nM (active), 1.05 µM (active) and 0.469 µM (active), respectively. The Potency entry in [10], in assay [11], in [5], in assay [8], in [6] and in assay [7] was “inactive” in each case. Moreover, in assay [2], the activity (max response) was -0.298% and -6.68%.
Turning to `C[C@H]1COc2c(N3CCN(C)CC3)c(F)cc3c(=O)c(C(=O)O)cn1c23`, the Potency entry in assay [1] and in [7] was “inactive” throughout. The Potency is 23.5 µM (active) in [3]; 8.33 µM (active) in assay [9]; 4.18 µM (active) in assay [11]; 13.2 µM (active) in assay [8]; 1.32 µM (active) in [6]. Moreover, the activity (max response) in [2] is 6.21%.
Take `Oc1ccc([C@@H]2Oc3ccc(O)cc3[C@@H]3CCC[C@@H]32)cc1`: the Potency in [1] is 5800 nM (active); in [9], 13.2 µM (active); in assay [11], 11.8 µM (active); in [6], 10.5 µM (active); in assay [7] it was 7.08 µM (active).
On to `CCOC(=O)C1=C[C@]2(CC)CCCN3CCc4c(n1c1ccccc41)[C@@H]32`, for which, in [1], the Potency is 13300 nM (active). Also, the Potency result in [9], in [5] and in [6] was “inactive” each time.
Regarding `O=C1OCCN1/N=C/c1ccc([N+](=O)[O-])o1`, the Potency entry in assay [1] is “inactive”. Moreover, the activity (max response) in [2] is -0.921%.
Turning to `CC(=O)OC[C@@H]1O[C@@H](n2ccc(=O)[nH]c2=O)[C@H](OC(C)=O)[C@H]1OC(C)=O`, the Potency result in assay [1], in assay [5], in assay [6] and in assay [7] was “inactive” in each case. The activity (max response) in assay [2] is -1.19%.
Turning to `CCN(CC)C(C)CN1c2ccccc2Sc2ccccc21` (stereo not given), the Potency entry in assay [1] was “inactive”. Also, in assay [2], the activity (max response) was 16.5%.
As to `Cc1ccc(NC(=O)C2(c3ccc4c(c3)OC(F)(F)O4)CC2)nc1-c1cccc(C(=O)O)c1`, the Potency entry in assay [1] and in assay [7] was “inactive” each time. Also, the Potency was 0.209 µM (active) in [3]; 0.187 µM (active) in assay [4]; 0.187 µM (active) in assay [9]; 0.187 µM (active) in assay [10]; 0.148 µM (active) in assay [11]; 0.0935 µM (active) in assay [5]. The Potency in assay [8] is 0.0743 µM (active); in assay [6], 0.0833 µM (active). In assay [2], the activity (max response) is 4.62%.
Regarding `C[C@]1(c2nc3c(C(N)=O)cccc3[nH]2)CCCN1`, the Potency entry in assay [1], in assay [9], in assay [5] and in assay [7] was “inactive” each time. Further, the activity (max response) in assay [2] is 7.65%.
